The text below walks through data of the supplement of paper PMC12494721.

Holding throughout (settings): incubation time: 27 h, anaerobic, 37 °C
For assay [1], the system named is Clostridium sporogenes DSM 1664. In words: growth (OD595) fold change vs plate DMSO controls (fold change (ratio)); higher = more growth. The method, boiled down: (§1)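 Each value is the mean of 2 biological replicates, and fold changes above 1.5 were set to NA. The underlying readings were taken at 595 nm from shaken anaerobic mGAM cultures in 96-well plates after 27 h at 37 °C. They were blank-subtracted, corrected for compound background using 20 µM compound solutions in water, and converted to OD with a calibration factor of 5. Growth is the fold change relative to the median of the plate DMSO controls.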

Assay [2] relates to Escherichia coli IAI1. Described as above. The procedure, abridged:
as §1

Assay [3] concerns Klebsiella aerogenes DSM 30053. The description is as above. The procedure, abridged:
as §1

In assay [4] the test system is Ruminococcus gnavus DSM 108212. The description is as above. The method, boiled down:
as §1

For assay [5], the system named is Klebsiella aerogenes DSM 30053. In words: fold change of Histamine concentration vs plate DMSO controls (fold change (ratio)); higher = more amine produced, active = hit call of the paper (significant change in both replicates, either direction). The procedure, abridged: (§2)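 Amines were quantified by LC–triple-quadrupole MS in dynamic MRM mode against external calibration curves, with drift correction within each batch. The samples were whole anaerobic mGAM cultures of four gut bacterial strains, grown for 27 h at 37 °C in 80 µL wells and extracted with cold acetonitrile/methanol with 0.1% formic acid, then centrifuged. Values are reported as fold change over DMSO controls on the same plate. The mean of 2 biological replicates is given.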

Assay [6] relates to Clostridium sporogenes DSM 1664. In words: fold change of Tryptamine concentration vs plate DMSO controls (fold change (ratio)); higher = more amine produced, active = hit call of the paper (significant change in both replicates, either direction). The procedure, abridged:
as §2

The test system of assay [7] is Ruminococcus gnavus DSM 108212. The description is as above. The procedure, abridged:
as §2

Assay [8] concerns Escherichia coli IAI1. In words: fold change of Putrescine concentration vs plate DMSO controls (fold change (ratio)); higher = more amine produced, active = hit call of the paper (significant change in both replicates, either direction). The procedure, abridged: as §2
The test system of assay [9] is Klebsiella aerogenes DSM 30053. The description is as above. The procedure, abridged:
as §2

The test system of assay [10] is Escherichia coli IAI1. In words: fold change of Cadaverine concentration vs plate DMSO controls (fold change (ratio)); higher = more amine produced, active = hit call of the paper (significant change in both replicates, either direction). The method, boiled down:
as §2

Assay [11] relates to Klebsiella aerogenes DSM 30053. The assay is described as above. The procedure, abridged: as §2
Assay [12] has as its system Ruminococcus gnavus DSM 108212. In words: fold change of 2-Phenylethylamine concentration vs plate DMSO controls (fold change (ratio)); higher = more amine produced, active = hit call of the paper (significant change in both replicates, either direction). The method, boiled down:
as §2

Counter-ions that a name gives are not always drawn.

With `OC[C@H]1O[C@H](O[C@H]2[C@H](O)[C@@H](O)[C@H](O)O[C@@H]2CO)[C@H](O)[C@@H](O)[C@@H]1O` [Maltose] (50 µM), the growth was found to be 1 in assay [1], 1.03 in [2], 1.03 in assay [3] and 1 in assay [4]. In addition, the “fold change of Histamine concentration” value in [5] is 0.966 (inactive). Also, the “fold change of Tryptamine concentration” value in assay [6] is 0.991 (inactive); in assay [7] it was 0.984 (inactive). For the same compound, the “fold change of Putrescine concentration” value in assay [8] was 1.02 (inactive); in assay [9] it was 0.996 (inactive). The “fold change of Cadaverine concentration” value in assay [10] is 1.06 (inactive); in [11], 0.999 (inactive). Moreover, in [12], the “fold change of 2-Phenylethylamine concentration” value is 1.01 (inactive).

As for `COc1ccc(C2CNC(=O)C2)cc1OC1CCCC1` (centres undefined) [Rolipram] (20 µM), the growth was 0.936 in assay [1], 0.98 in assay [2], 1.03 in assay [3] and 0.936 in assay [4]. The “fold change of Histamine concentration” value in [5] is 0.951 (inactive). For the same compound, the “fold change of Tryptamine concentration” value in assay [6] and in [7] was 1.03 (inactive) throughout. Also, the results for the “fold change of Putrescine concentration” value in [8] and in assay [9] were 0.954 (inactive) and 0.989 (inactive), respectively. The “fold change of Cadaverine concentration” value is 0.984 (inactive) in [10] and 1 (inactive) in assay [11]. For the same compound, the “fold change of 2-Phenylethylamine concentration” value in [12] is 1.06 (inactive).

Regarding `CCOc1ccc2ccccc2c1C(=O)N[C@@H]1C(=O)N2[C@@H]1SC(C)(C)[C@@H]2C(=O)O` [Nafcillin sodium salt monohydrate] (20 µM), the growth in assay [1] turned out to be 0; in assay [2], 0.973; in assay [3], 1.01; in assay [4], 0. For the same compound, in [5], the “fold change of Histamine concentration” value was 0.899 (inactive). In addition, the results for the “fold change of Tryptamine concentration” value in assay [6] and in assay [7] were 0.0237 (active) and 0.0506 (active), respectively. The “fold change of Putrescine concentration” value was 0.908 (inactive) in [8] and 1.06 (inactive) in assay [9]. Further, the “fold change of Cadaverine concentration” value in [10] and in assay [11] was 1.02 (inactive) each time. For the same compound, the “fold change of 2-Phenylethylamine concentration” value in assay [12] was 0.0511 (active).

`CN1CCC(=C2c3ccccc3Sc3ccccc32)CC1` [Pimethixene maleate] (20 µM): the growth came to 1.13 in assay [1], 0.985 in [2], 0.967 in [3] and 1.26 in assay [4]. In [5], the “fold change of Histamine concentration” value was 1.02 (inactive). Further, the “fold change of Tryptamine concentration” value in assay [6] is 1.01 (inactive); in assay [7], 0.87 (inactive). In addition, the “fold change of Putrescine concentration” value in assay [8] was 0.974 (inactive); in assay [9], 0.991 (inactive). Also, the “fold change of Cadaverine concentration” value is 1.02 (inactive) in [10] and 0.993 (inactive) in assay [11]. Also, the “fold change of 2-Phenylethylamine concentration” value in assay [12] is 0.865 (inactive).

As for `NC[C@@H]1O[C@H](O[C@H]2[C@@H](O)[C@H](O[C@@H]3[C@@H](O)[C@H](N)C[C@H](N)[C@H]3O[C@H]3O[C@H](CN)[C@@H](O)[C@H](O)[C@H]3N)O[C@@H]2CO)[C@H](N)[C@@H](O)[C@@H]1O` [Neomycin sulfate] (20 µM), the growth was found to be 0.902 in [1], 0.997 in [2], 1.02 in assay [3] and 0.938 in assay [4]. Further, the “fold change of Histamine concentration” value in [5] was 0.893 (inactive). In addition, the “fold change of Tryptamine concentration” value in [6] is 1.16 (inactive); in assay [7], 1.08 (inactive). In addition, the “fold change of Putrescine concentration” value in assay [8] was 0.954 (inactive); in [9] it was 0.966 (inactive). Besides, the “fold change of Cadaverine concentration” value in [10] is 0.897 (inactive); in assay [11], 1.02 (inactive). Moreover, in [12], the “fold change of 2-Phenylethylamine concentration” value was 1.11 (inactive).

Turning to `c1ccc([C@H]2CN3CCSC3=N2)cc1` [Levamisole hydrochloride] (20 µM), the growth in assay [1] amounted to 1; in [2], 0.988; in [3], 0.966; in [4], 1. In addition, in assay [5], the “fold change of Histamine concentration” value is 1.07 (inactive). Besides, the “fold change of Tryptamine concentration” value was 0.986 (inactive) in [6] and 0.908 (inactive) in [7]. Moreover, the “fold change of Putrescine concentration” value in [8] was 0.967 (inactive); in [9], 1.02 (inactive). Moreover, the “fold change of Cadaverine concentration” value in assay [10] is 1.01 (inactive); in [11], 0.994 (inactive). Besides, the “fold change of 2-Phenylethylamine concentration” value in assay [12] is 0.961 (inactive).

For the compound `CC(C)NC[C@@H](O)COc1cccc2ccccc12` [(R) Propranolol hydrochloride] (20 µM), the growth in assay [1] worked out at 1.08; in assay [2], 0.856; in assay [3], 0.86; in assay [4], 0.617. In assay [5], the “fold change of Histamine concentration” value was 1.01 (inactive). Also, the “fold change of Tryptamine concentration” value in assay [6] is 1.04 (inactive); in [7], 0.95 (inactive). Further, the figures for the “fold change of Putrescine concentration” value in [8] and in assay [9] were 0.979 (inactive) and 0.993 (inactive), respectively. Also, the “fold change of Cadaverine concentration” value is 1.01 (inactive) in [10] and 0.987 (inactive) in assay [11]. In assay [12], the “fold change of 2-Phenylethylamine concentration” value is 0.945 (inactive).

For the compound `CCCCN(CCCC)CCCOC(=O)c1ccc(N)cc1` [Butacaine] (20 µM), the growth in [1] was found to be 1.11; in [2] it was 1.03; in assay [3], 1.02; in [4] it was 1. For the same compound, the “fold change of Histamine concentration” value in assay [5] was 1.03 (inactive). In addition, the “fold change of Tryptamine concentration” value is 0.973 (inactive) in assay [6] and 0.951 (inactive) in assay [7]. The “fold change of Putrescine concentration” value in assay [8] is 0.955 (inactive); in [9], 1.01 (inactive). Further, the “fold change of Cadaverine concentration” value in assay [10] is 1.02 (inactive); in assay [11], 1 (inactive). The “fold change of 2-Phenylethylamine concentration” value in [12] was 0.913 (inactive).

As for `COc1ccc(/C=C/C(=O)Nc2ccccc2C(=O)O)cc1OC` [Tranilast] (20 µM), the growth in assay [1] turned out to be 1.04; in assay [2], 1.07; in assay [3] it was 1.19; in assay [4] it was 1.08. Moreover, the “fold change of Histamine concentration” value in assay [5] is 0.89 (inactive). Further, the “fold change of Tryptamine concentration” value in assay [6] is 0.993 (inactive); in [7] it was 1.01 (inactive). Further, the “fold change of Putrescine concentration” value in assay [8] is 0.977 (inactive); in assay [9], 0.994 (inactive). For the same compound, the “fold change of Cadaverine concentration” value in assay [10] was 0.995 (inactive); in assay [11] it was 1.02 (inactive). Further, in [12], the “fold change of 2-Phenylethylamine concentration” value was 0.981 (inactive).

Turning to `OC(CCCN1CCCCC1)(c1ccccc1)c1ccccc1` [Diphenidol hydrochloride] (20 µM), the growth in assay [1] came out at 1.03; in [2], 1.08; in assay [3], 1.01; in assay [4], 1.26. Also, the “fold change of Histamine concentration” value in assay [5] is 1.06 (inactive). The “fold change of Tryptamine concentration” value in assay [6] was 1.03 (inactive); in assay [7], 0.963 (inactive). For the same compound, the entries for the “fold change of Putrescine concentration” value in assay [8] and in assay [9] were 1.05 (inactive) and 1.02 (inactive), respectively. In addition, the “fold change of Cadaverine concentration” value in [10] is 0.932 (inactive); in assay [11] it was 0.981 (inactive). In addition, in assay [12], the “fold change of 2-Phenylethylamine concentration” value is 0.92 (inactive).

With `O=C(O)c1ccccc1OP(=O)(O)O` [Fosfosal] (20 µM), the growth stood at 0.91 in [1], 1.01 in [2], 1.01 in assay [3] and 1.17 in [4]. In assay [5], the “fold change of Histamine concentration” value is 0.997 (inactive). The “fold change of Tryptamine concentration” value in [6] is 1.05 (inactive); in assay [7], 1.03 (inactive). For the same compound, the results for the “fold change of Putrescine concentration” value in assay [8] and in assay [9] were 0.942 (inactive) and 1 (inactive), respectively. The “fold change of Cadaverine concentration” value in assay [10] and in assay [11] was 0.995 (inactive) throughout. Moreover, the “fold change of 2-Phenylethylamine concentration” value in assay [12] is 1.04 (inactive).

`c1ccc(-c2ccc(C(c3ccccc3)n3ccnc3)cc2)cc1` (centres undefined) [Bifonazole] (20 µM): the growth in [1] was 1.27; in [2], 1.08; in assay [3], 1.02; in assay [4], 0.817. Besides, the “fold change of Histamine concentration” value in [5] was 0.99 (inactive). For the same compound, the “fold change of Tryptamine concentration” value in assay [6] is 0.923 (inactive); in [7], 0.82 (inactive). Moreover, the “fold change of Putrescine concentration” value in assay [8] is 1.04 (inactive); in [9], 1.01 (inactive). The “fold change of Cadaverine concentration” value in [10] was 0.981 (inactive); in assay [11], 1 (inactive). Moreover, in [12], the “fold change of 2-Phenylethylamine concentration” value is 0.927 (inactive).
